Shown are actives, neighbours in structure and some others; about 7.3% of the full set was active somewhere.
Rab9 promoter act: activators of Rab9 promoter. 320,000 compounds, 2.8% hits. AID 485297. Potency, µM (doses to about 9.22 µM), for the others: at the top dose activation, negative = inhibition, actives largely listed as activators. Huh7 Rab9 promoter-luciferase reporter, luminescence, 24 h; also: % of control where 0% means no effect; nearly all actives have a fitted effect of over 60% in size
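Measured in stably transfected Huh7 cells bearing a Rab9 promoter–luciferase construct: 24 h compound treatment at 37 °C, followed by luminescence detection.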
ELG1 genotox: inducers of genotoxicity in HEK293T ELG1-luciferase cells. HEK293T ELG1-luciferase reporter, luminescence, 16 h. 330,000 compounds, 1.3% hits. AID 504466. Potency, µM (highest dose often 46 µM), for the others: at the top dose activity change, positive = activation, usual class: activators; also: % of control where 0% means no effect; nearly all actives have a fitted effect of over 60% in size
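Genotoxicity was scored as increased ELG1-luciferase reporter signal, measured by ONE-Glo luminescence (30 min, room temperature). Compound or vehicle exposure of the HEK293T reporter cells lasted 16 hr at 37°C.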
NPC1 promoter act: activates the NPC1 promoter | AID 485313 | Huh7 NPC1 promoter luciferase reporter, 24 h | Potency, µM (series often up to 9.22 µM), for inactives: at the top dose activation, usual class: activators | 320,000 compounds, 2.4% hits; also: % of control where 0% means no effect; nearly all actives have a fitted effect of over 60% in size
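Cells: Huh7 expressing luciferase under the NPC1 promoter, 1500/well. Seeded 2 h, compound added, incubated 24 h at 37 °C. Luciferase reagent, 10 min ambient, then luminescence.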
FLuc counter: counter-screen for miR-21 project: firefly luciferase inhibitors or activators. purified FLuc, Km substrates, luminescence inhibition. P08659. 360,000 compounds, 6.9% hits. Potency, µM (series often up to 57.5 µM), for inactives: top-dose activity change, negative = inhibition, usual class: inhibitors. AID 588342;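 also: plate controls were vehicle for no effect and reference inhibitor for full effect; nearly all actives have a fitted effect of over 55% in size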
Target sequence (P08659 whole entry, looked up): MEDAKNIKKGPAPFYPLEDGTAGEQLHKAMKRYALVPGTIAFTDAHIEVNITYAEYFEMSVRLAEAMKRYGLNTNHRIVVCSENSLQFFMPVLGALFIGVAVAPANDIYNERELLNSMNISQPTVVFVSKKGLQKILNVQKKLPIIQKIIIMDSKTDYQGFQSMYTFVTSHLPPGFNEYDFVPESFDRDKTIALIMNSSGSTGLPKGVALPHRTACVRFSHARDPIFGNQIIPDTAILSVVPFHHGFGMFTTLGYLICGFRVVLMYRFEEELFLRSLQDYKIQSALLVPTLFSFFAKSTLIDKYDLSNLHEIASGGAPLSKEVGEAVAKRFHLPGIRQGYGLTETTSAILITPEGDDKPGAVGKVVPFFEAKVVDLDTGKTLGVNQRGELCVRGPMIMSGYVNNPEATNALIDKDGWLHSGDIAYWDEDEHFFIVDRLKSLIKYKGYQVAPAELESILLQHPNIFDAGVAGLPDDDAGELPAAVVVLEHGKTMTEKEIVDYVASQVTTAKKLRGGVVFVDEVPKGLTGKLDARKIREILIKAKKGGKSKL
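Biochemical qHTS of compounds, final roughly 60 µM downward over six points, against 10 nM purified firefly luciferase using Km concentrations of substrates (10 uM D-luciferin, 10 uM ATP) in Tris acetate pH 7.5 buffer; luminescence output.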
p53 reactivator: re-activators of mutant p53 | H1299 p53-A138V BP100-luciferase reporter, luminescence, 24 h | 320,000 compounds, 0.063% hits | AID 504706 | Potency, µM (series often up to 92.2 µM), without a hit: top-dose activity change, positive = activation, actives largely listed as activators; also: % of control where 0% means no effect; nearly all actives have a fitted effect of over 45% in size
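p53-null H1299 cells stably carrying temperature-sensitive p53-A138V and a BP100-luciferase reporter were pinned with compounds (4-point, 1:5 series) and held 24 hrs at 37 deg C. Luminescence was read 10 min after detection reagent.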
SMN2 splice up: increases expression of the SMN2 splice variant; HEK293 SMN2-luciferase splicing reporter, luminescence, 30-36 h; Potency, µM (top dose mostly 46.1 µM), inactives show at the highest dose activity change, positive = activation, actives largely listed as activators; 210,000 compounds, 2.8% hits; AID 1458; also: % of control where 0% means no effect; nearly all actives have a fitted effect of over 55% in size
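qHTS luciferase splicing reporter: luminescence rises when SMN2 exon 7 is included in transfected HEK293 cells. Compound exposure lasted 30-36 h at 37C, with 4.5 mM final sodium butyrate as control, followed by a ONE-Glo read.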
* marks the source's active call; other numbers are inactive results; ? = inconclusive; nt = not tested or not shown. Calls follow the shape of the dose curve; as a rule, active = well fitted curve in the direction sought with a large enough effect; inconclusive = small, poorly fitted or top-dose-only effect, or another doubt; inactive = no such curve, though single readings can be large; an effect the other way counts as inactive or inconclusive. Potency is read from the fitted curve at half-maximal effect.

SMILES	Rab9 promoter act	ELG1 genotox	NPC1 promoter act	FLuc counter	p53 reactivator	SMN2 splice up
Clc1ccc(-c2nnc(-c3ccccc3)c(-c3ccccc3)n2)cc1	-2%	-3%	-1%	0%	3%	nt
O=c1c(N2CCCCC2)csc2ccc(F)cc12	nt	nt	nt	6µM*	nt	nt
CC(C)c1nn2c(=O)cc(COC(=O)c3ccc(NC(=O)COc4ccccc4)cc3)nc2s1	nt	nt	nt	2%	nt	nt
CN(C)c1oc(/C=C/c2ccccc2)nc1C#N	?	?	?	17µM*	?	13µM*
COc1cc(Nc2nc3c(S(=O)(=O)c4ccc(C)c(C)c4)nnn3c3ccsc23)cc(OC)c1	nt	nt	nt	0%	nt	nt
c1ccc(COc2ccc(OCCN3CCCC3)cc2)cc1	21%	5%	23%	?	?	-2%
O=C1CN(c2nc3nonc3nc2N2CCCCC2)CCN1	14%	-1%	0%	1%	-1%	nt
Cc1ccc2nc(-c3sc4nc(C)ccc4c3N)[nH]c2c1	3.2µM*	?	3.2µM*	1.2µM*	?	2.2µM*
COc1ccc(C(=O)N2CCN(c3ccccc3OC)CC2)cc1	2%	-3%	-6%	5%	0%	14%
Cc1cc(Nc2ccccc2)n(C(=O)c2ccc(Cl)cc2)n1	8%	11%	17%	11µM*	?	20%
O=C1c2ccccc2CN1c1ccccc1	2µM*	?	?	17µM*	8%	nt
Cc1cc(C)cc(N2Cc3ccccc3C2)c1	4%	13%	0%	-4%	-2%	4%
O=C(CCCCn1c(=O)c2ccccc2n(Cc2ccccc2Cl)c1=O)NCCc1ccccc1	nt	nt	nt	4%	nt	17%
CCCOc1ccc(Cc2c(Cl)nc(SC)nc2N(C)C)cc1	-4%	5%	0%	0%	-1%	-50%
NC(=O)c1ccccc1OCC(=O)Nc1ccc2c(c1)OCCO2	3.2µM*	?	?	8.5µM*	22%	nt
CC(=O)N(C)c1ccc(N=Nc2c(C)[nH]n(C(N)=S)c2=O)cc1	0.45µM*	?	0.63µM*	2.7µM*	-1%	3.2µM*
Cc1ccc(NC(=O)c2sc3nc(CCl)[nH]c(=O)c3c2C)c(C)c1	?	?	22%	9.5µM*	5%	?
O=C(Nc1nc2ccccc2[nH]1)NC1CCCCC1	0.4µM*	2.6µM*	0.45µM*	1.5µM*	23%	nt
Nc1ccc(C(=O)Nc2ccco2)cc1	21%	11%	13%	-1%	?	?
Cc1cc2c(s1)c1cnn(CC(=O)NCCc3ccccc3)c(=O)c1n2C	-7%	-2%	-1%	2%	6%	-5%
Cn1nc(/C=C/c2ccccc2)ccc1=O	3.2µM*	?	16%	?	18%	13µM*
CCCCCc1ccc(-c2ccc(/C=C/C(=O)O)cc2)nc1	?	?	?	0.38µM*	-7%	-35%
COCC(C)n1c(C)cc(C(=O)COC(=O)c2cnc(Cl)c(Cl)c2)c1C (centres undefined)	nt	0%	nt	nt	23%	nt
O=c1cc(-c2ccccc2)nc2nc(CCc3ccccc3)[nH]n12	2%	-1%	0%	?	16%	12%
Fc1ccc(/C=C\c2nccc3c2[nH]c2ccccc23)cc1	18%	9%	20%	5.4µM*	13%	16%
SMILES	Rab9 promoter act	ELG1 genotox	NPC1 promoter act	FLuc counter	p53 reactivator	SMN2 splice up
O=C(Cn1cnc2c(cnn2-c2ccccc2)c1=O)OCc1ccccc1	4µM*	7%	23%	11µM*	?	8%
COc1cc(NC(=O)C2CCN(S(=O)(=O)c3ccc4c(c3)oc(=O)n4C)CC2)cc(OC)c1	nt	nt	nt	-11%	nt	-16%
Cc1c(C(=O)Nc2ccccc2F)sc2ncn(CC(=O)N3CCCCC3)c(=O)c12	1%	0%	-2%	-2%	0%	nt
CC(=O)c1ccc(N=Nc2ccc(C)cc2)cc1	0.32µM*	0.46µM*	0.32µM*	0.95µM*	11%	1.3µM*
CC(=O)N1N=C(c2ccc(C)cc2)OC1c1ccc(C(C)C)cc1 (centres undefined)	2.5µM*	?	2.5µM*	3µM*	?	?
COC(=O)c1sccc1NC(=O)Nc1ccc(C)c(C)c1	?	2.3µM*	2%	0.48µM*	?	nt
CCCN1Cc2cccc(C(=O)Nc3ccc4c(c3)OCO4)c2C1=O	0%	9%	-2%	?	0%	nt
COc1cc(/C=C(\C#N)c2nc3ccc(C)cc3[nH]2)cc([N+](=O)[O-])c1O	?	?	15%	3.8µM*	7%	?
O=[N+]([O-])c1ccc(Cl)c(S(=O)(=O)Nc2cccc(-c3ccc(N4CCOCC4)nn3)c2)c1	?	10µM*	?	2.4µM*	26%	nt
CCc1ccc(-c2nn(CC(=O)NCc3ccccc3)c3c2cnc2ccc(C)cc23)cc1	nt	nt	nt	-1%	nt	nt
COc1ccc(C(=O)c2cn(CC(=O)Nc3ccc4c(c3)OCCO4)c3ccc(OC)cc3c2=O)cc1	nt	nt	nt	-16%	nt	-15%
CCOc1ccc(-c2cc(C(=O)Nc3ccc4c(c3)OCCO4)c3ccccc3n2)cc1	?	2%	25%	2.4µM*	5%	?
O=C(NC1CCCCCCC1)c1ccccc1O	3.5µM*	16%	4µM*	15µM*	?	5%
Cn1c(=O)n(C)c2cc(N3CCCCC3)c(NC(=O)c3ccc(C(C)(C)C)cc3)cc21	nt	nt	nt	1%	nt	-2%
O=C(c1ccc2c(=O)n3c(nc2c1)CCCCC3)N1CCCCC1	-5%	1%	-3%	2%	8%	nt
COC(=O)CCS(=O)(=O)c1nc(-c2ccccc2)cc(C(F)(F)F)n1	-16%	-22%	-16%	1%	-23%	13µM*
Cc1ccc(NC(=S)N/C(=N/S(=O)(=O)c2ccccc2)c2ccccc2)cc1	2%	23µM*	9%	11µM*	?	-1%
COc1ccc(OC)c(-c2csc(NC(=O)c3ccc(OCC4CCCO4)cc3)n2)c1 (centres undefined)	-25%	-4%	-4%	1.5µM*	?	-25%
COc1cc(/C=N/Nc2ccc(C(=O)O)cc2)cc(OC)c1OC	2µM*	16µM*	1.6µM*	11µM*	12%	nt
c1ccc2c(c1)oc1c(N3CCN(Cc4ccc5c(c4)OCO5)CC3)ncnc12	-12%	18µM*	0%	17µM*	?	-67%
Cc1ccc2c(COC(=O)c3ccc(C)c(C)c3)cc(=O)oc2c1	?	6%	20%	6%	-2%	nt
O=C(Cn1nnc(-c2ccc(F)cc2)n1)N1CCCCC1	8%	7%	0%	6%	-3%	18%

Source: PubChem BioAssay
